# Calls of active or inactive are those of the source.
# What was measured:
# [1] = test system: Plasmodium falciparum Sir2 (PF13_0152, Sir2A); test: pfSir2 binders on small-molecule microarrays, primary screen, biochemical, small-molecule microarray, 635 nm fluorescence (AID 1098); details: small-molecule microarray binding, fluorescence 635 nm; higher = more signal;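 note: score merges spot fluorescence intensity with its signal-to-noise ratio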
# [2] = small-molecule microarray binders of probe aDKK1, primary screen, biochemical, biotinylated probe, 635/667 nm fluorescence (AID 1099); details: higher = more signal;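 note: score merges 667nm spot fluorescence with signal to noise across triplicate slides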
# [3] = small-molecule microarray binders of probe aCHRDL2, primary screen, biochemical, biotinylated probe, 635/667 nm fluorescence (AID 1100); details: higher = more signal
# [4] = splicing luciferase reporter signal modulators, primary screen, spliceosome inhibition project, cell-based, HEK293, splice +/- reporter (AID 1101); details: luminescence, 24 h, higher = more signal, called active from +8 up or from −8 down;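 note: HEK293 cells carrying a splicing-competent luciferase reporter gene; test concentration not given here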
# [5] = molecular target: Fibroblast growth factor 10 (Homo sapiens) (UniProt O15520); test: FGF10 binders on small-molecule microarrays, primary screen, biochemical, small-molecule microarray, 635 nm fluorescence (AID 1102); details: FGF10 binding, fluorescence 635 nm, higher = more signal
# Sequence of Fibroblast growth factor 10 (Homo sapiens) (O15520 whole entry, looked up): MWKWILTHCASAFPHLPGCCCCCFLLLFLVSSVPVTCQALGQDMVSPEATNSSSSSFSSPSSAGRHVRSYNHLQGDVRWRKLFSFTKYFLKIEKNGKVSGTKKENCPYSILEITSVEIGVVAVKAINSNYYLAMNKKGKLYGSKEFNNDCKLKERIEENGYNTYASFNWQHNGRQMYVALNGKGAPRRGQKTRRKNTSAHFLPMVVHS
# [6] = test system: glycogen synthase kinase-3 (GSK3A per assay name; protocol says GSK3B); test: GSK3 binders on small-molecule microarrays, primary screen, biochemical, small-molecule microarray, 635 nm fluorescence, GSK3A (AID 1103); details: small-molecule microarray binding, fluorescence 635 nm; higher = more signal; note: the record names both GSK3A and GSK3B
# [7] = molecular target: Epidermal growth factor receptor (Homo sapiens) (UniProt P00533); test: EGFR binders on small-molecule microarrays, primary screen, biochemical, small-molecule microarray, 635 nm fluorescence (AID 1104); details: EGFR binding, higher = more signal;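 note: score merges 667 nm emission intensity with spot signal to noise over triplicate slides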
# Sequence of Epidermal growth factor receptor (Homo sapiens) (P00533 whole entry, looked up): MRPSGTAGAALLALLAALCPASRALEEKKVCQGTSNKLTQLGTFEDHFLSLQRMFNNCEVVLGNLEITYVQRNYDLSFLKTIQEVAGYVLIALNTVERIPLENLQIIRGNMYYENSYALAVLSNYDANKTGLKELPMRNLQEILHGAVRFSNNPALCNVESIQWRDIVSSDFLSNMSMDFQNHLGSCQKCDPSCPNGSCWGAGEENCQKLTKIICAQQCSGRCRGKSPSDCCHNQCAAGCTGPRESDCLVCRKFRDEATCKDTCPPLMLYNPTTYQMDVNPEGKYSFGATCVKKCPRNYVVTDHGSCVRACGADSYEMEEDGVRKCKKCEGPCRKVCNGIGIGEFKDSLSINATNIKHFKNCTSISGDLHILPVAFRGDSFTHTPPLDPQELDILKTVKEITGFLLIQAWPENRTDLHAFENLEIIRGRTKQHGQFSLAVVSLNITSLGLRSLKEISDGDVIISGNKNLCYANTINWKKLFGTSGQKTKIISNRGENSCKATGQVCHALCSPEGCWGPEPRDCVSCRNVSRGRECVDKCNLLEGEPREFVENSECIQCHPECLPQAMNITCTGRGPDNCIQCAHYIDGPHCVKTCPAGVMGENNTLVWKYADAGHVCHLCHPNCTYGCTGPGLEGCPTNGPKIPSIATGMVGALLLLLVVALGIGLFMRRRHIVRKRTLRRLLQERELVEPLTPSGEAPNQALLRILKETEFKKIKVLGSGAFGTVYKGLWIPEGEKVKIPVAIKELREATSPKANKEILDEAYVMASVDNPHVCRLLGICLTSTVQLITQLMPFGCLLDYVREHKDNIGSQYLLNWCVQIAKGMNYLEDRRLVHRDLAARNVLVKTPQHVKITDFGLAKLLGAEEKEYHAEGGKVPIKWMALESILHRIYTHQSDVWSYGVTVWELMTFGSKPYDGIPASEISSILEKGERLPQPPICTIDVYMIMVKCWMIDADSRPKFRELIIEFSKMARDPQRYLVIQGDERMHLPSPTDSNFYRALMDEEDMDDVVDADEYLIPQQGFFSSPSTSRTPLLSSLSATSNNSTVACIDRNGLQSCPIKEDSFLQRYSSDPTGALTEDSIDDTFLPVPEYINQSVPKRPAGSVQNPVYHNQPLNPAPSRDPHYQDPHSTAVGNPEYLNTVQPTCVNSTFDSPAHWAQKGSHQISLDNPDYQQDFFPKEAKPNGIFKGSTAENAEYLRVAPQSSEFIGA
# [8] = molecular target: Follistatin-related protein 3 (Homo sapiens) (UniProt O95633); test: FSTL3 binders on small-molecule microarrays, primary screen, biochemical, small-molecule microarray, 635 nm fluorescence (AID 1105); details: FSTL3 binding, higher = more signal;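 note: score merges emission near 667 nm and signal to noise per printed spot across three slides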
# Sequence of Follistatin-related protein 3 (Homo sapiens) (O95633 whole entry, looked up): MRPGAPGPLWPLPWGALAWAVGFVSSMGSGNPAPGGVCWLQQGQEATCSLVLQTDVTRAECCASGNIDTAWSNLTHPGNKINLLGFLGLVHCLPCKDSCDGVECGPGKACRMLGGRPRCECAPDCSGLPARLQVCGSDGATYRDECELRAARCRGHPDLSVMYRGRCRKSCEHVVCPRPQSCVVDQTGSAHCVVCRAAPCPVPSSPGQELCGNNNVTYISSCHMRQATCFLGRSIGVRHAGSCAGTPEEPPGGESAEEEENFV
# [9] = molecular target: Dickkopf-related protein 1 (Homo sapiens) (UniProt O94907); test: DKK1 binders on small-molecule microarrays, primary screen, biochemical, small-molecule microarray, 635 nm fluorescence scan (AID 1106); details: DKK1 binding, higher = more signal;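 note: score merges emission near 667 nm with signal to noise over three replicate slides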
# Sequence of Dickkopf-related protein 1 (Homo sapiens) (O94907 whole entry, looked up): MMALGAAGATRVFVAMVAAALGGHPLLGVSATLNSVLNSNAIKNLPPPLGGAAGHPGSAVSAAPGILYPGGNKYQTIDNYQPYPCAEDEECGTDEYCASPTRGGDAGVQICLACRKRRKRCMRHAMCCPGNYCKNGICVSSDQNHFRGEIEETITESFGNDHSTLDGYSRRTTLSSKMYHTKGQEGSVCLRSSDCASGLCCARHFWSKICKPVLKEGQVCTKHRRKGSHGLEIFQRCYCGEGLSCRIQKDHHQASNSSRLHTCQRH
# [10] = test system: Inhibin beta A chain (activin A); test: INHBA (activin A) binders on microarrays, primary screen, biochemical, small-molecule microarray, 635 nm fluorescence scan (AID 1107); details: small-molecule microarray binding, higher = more signal;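 note: mouse activin A protein probed at 4.33 µg/mL on printed slides; score merges bound-protein fluorescence near 667 nm with spot signal-to-noise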
# [11] = test system: Human papillomavirus type 1a protein E7 (residues 44-93); test: HPV1a E7 fragment binders on microarrays, primary screen, biochemical, small-molecule microarray, residues 44-93, 635 nm fluorescence (AID 1108); details: small-molecule microarray binding, fluorescence 635 nm; higher = more signal;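 note: E7 fragment applied at 1 µg/mL in TBST for 1 h at 4 C; score combines spot fluorescence with its signal to noise ratio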
# [12] = modulators of HCV replicon luciferase signal, primary screen, HCV replication inhibitor project, Huh7 cells, luciferase reporter (AID 1109); details: 48 h, higher = more signal;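 note: huh7 hepatoma cells harbouring a luciferase neomycin HCV replicon reporter; luciferase luminescence as measure of HCV replicon replication; test concentration not given here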
# [13] = molecular target: Left-right determination factor 2 (Homo sapiens) (UniProt O00292); test: LEFTY2 binders on small-molecule microarrays, primary screen, biochemical, small-molecule microarray, 635 nm fluorescence scan (AID 1110); details: LEFTY2 binding, higher = more signal
# Sequence of Left-right determination factor 2 (Homo sapiens) (O00292 whole entry, looked up): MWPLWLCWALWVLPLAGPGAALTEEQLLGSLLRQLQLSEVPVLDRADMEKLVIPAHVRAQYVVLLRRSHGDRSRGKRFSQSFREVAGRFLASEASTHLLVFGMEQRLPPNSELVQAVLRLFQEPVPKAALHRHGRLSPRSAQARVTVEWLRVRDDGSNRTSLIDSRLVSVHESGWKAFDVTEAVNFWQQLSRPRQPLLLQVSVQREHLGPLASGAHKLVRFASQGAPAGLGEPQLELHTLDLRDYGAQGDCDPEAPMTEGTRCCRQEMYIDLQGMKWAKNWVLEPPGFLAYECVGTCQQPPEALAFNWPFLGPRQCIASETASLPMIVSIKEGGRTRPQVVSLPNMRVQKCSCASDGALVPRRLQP
# [14] = molecular target: Calmodulin-1 (Homo sapiens) (UniProt P0DP23); test: CALM1 binders on microarrays, EGTA buffer, profiling panel, biochemical, small-molecule microarray, Cy5-labelled CALM1 (AID 1111); details: Cy5-CALM1 binding fluorescence, higher = more signal;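 note: labelled calmodulin applied in Tris saline Tween buffer holding calcium plus EGTA and DTT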
# [15] = molecular target: Calmodulin-1 (Homo sapiens) (UniProt P0DP23); test: calcium-bound CALM1 binders on microarrays, profiling panel, artefact control for SMM control-protein annotation, biochemical, small-molecule microarray, Cy5-labelled CALM1, plus calcium (AID 1112); details: Cy5-CALM1 binding fluorescence, higher = more signal;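 note: score merges spot fluorescence with signal to noise from triplicate slides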
# [16] = small-molecule microarray binders of probe aWnt5a, primary screen, biochemical, biotinylated probe, 635/667 nm fluorescence (AID 1113); details: higher = more signal;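 note: score merges 667 nm fluorescence intensity with signal-to-noise per printed feature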
# [17] = small-molecule microarray binders of probe aShh, primary screen, biochemical, biotinylated probe, 635/667 nm fluorescence (AID 1114); details: higher = more signal;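 note: probe is biotin-labelled aShh protein from a stem cell growth factor screen; measures binding of labelled protein to compounds printed on the slide; score merges feature fluorescence at 667 nm with signal-to-noise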
# [18] = small-molecule microarray binders of probe aNog, primary screen, biochemical, biotinylated probe, 635/667 nm fluorescence (AID 1115); details: higher = more signal;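 note: probe is biotinylated aNog protein used at 0.15 µg/mL for 1 h at 4 C; z-score combines 667 nm fluorescence of each spot with its signal to noise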
# [19] = molecular target: Torsin-1A-interacting protein 1 (Homo sapiens) (UniProt Q5JTV8); test: LAP1 binders from COS7 cell lysate, primary screen, small-molecule microarray, 635/667 nm fluorescence (AID 1116); details: COS7-hLAP1 lysate binding, 635 nm fluorescence, higher = more signal
# Sequence of Torsin-1A-interacting protein 1 (Homo sapiens) (Q5JTV8 whole entry, looked up): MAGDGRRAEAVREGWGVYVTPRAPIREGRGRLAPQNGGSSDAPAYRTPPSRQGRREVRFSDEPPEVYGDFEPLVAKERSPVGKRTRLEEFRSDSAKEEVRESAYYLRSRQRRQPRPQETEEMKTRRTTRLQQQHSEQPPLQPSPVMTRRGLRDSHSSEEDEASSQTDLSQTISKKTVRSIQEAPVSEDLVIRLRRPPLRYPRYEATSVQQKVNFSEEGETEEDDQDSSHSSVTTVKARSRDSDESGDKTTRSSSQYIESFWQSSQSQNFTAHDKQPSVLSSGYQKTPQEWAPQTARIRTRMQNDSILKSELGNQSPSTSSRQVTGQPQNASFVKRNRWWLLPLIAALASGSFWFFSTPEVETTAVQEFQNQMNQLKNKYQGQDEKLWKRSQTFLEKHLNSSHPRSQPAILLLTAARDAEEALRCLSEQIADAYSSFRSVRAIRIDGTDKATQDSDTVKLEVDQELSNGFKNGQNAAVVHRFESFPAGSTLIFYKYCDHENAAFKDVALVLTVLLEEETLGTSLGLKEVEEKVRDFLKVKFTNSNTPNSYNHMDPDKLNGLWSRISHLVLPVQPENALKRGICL
# [20] = molecular target: Alpha-bungarotoxin (Bungarus multicinctus) (UniProt P60615); test: alpha-bungarotoxin binders on microarray, profiling panel, artefact control for SMM control protein annotation, biochemical, small-molecule microarray, Alexa647 label, 635/667 nm fluorescence (AID 1117); details: alpha-BTX-A647 binding fluorescence, higher = more signal
# Sequence of Alpha-bungarotoxin (Bungarus multicinctus) (P60615 whole entry, looked up): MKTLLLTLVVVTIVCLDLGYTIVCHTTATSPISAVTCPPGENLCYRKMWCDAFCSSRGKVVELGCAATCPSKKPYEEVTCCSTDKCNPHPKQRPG
Compound,composite z-score [1],composite z-score [2],composite z-score [3],z-score [4],composite z-score [5],composite z-score [6],composite z-score [7],composite z-score [8],composite z-score [9],composite z-score [10],composite z-score [11],z-score [12],composite z-score [13],composite z-score [14],composite z-score [15],composite z-score [16],composite z-score [17],composite z-score [18],composite z-score [19],composite z-score [20]
C[N+](C)(C)CCCCCCNC(=O)[C@@H]1C[C@@H]2C(=O)N[C@@H](Cc3ccccc3)C(=O)N2[C@@H]1c1ccc(O)cc1,1.61,-0.409,-0.578,0.372 (inactive),1.21,0.89,0.776,1.48,0.92,0.633,1.32,0.389,1.27,-0.193,-0.927,-0.0236,-0.156,0.0498,1.41,1.54
CCCC[C@@H]1C[C@H]1[C@@H](NC(=O)c1ccc(C(F)(F)F)cc1)c1ccc(C(=O)OC)cc1,0.234,0.172,0.158,-1.22 (inactive),0.743,0.352,0.6,1.09,0.583,1.32,0.733,-1.33,0.497,0.995,0.271,0.869,2.11,0.238,1.27,1.48
CC(C)C[C@@H]1NC(=O)C([C@@H](C)OCc2ccccc2)NC(=O)[C@@]23C(=O)N[C@@H](Cc4ccccc4)C2[C@H](C)[C@@]2(C)O[C@H]2C3/C=C/CC/C=C/CNC1=O (stereo not given in full),1.38,-0.309,-0.475,-1.62 (inactive),0.699,0.517,0.432,0.721,0.445,1.13,1.12,-2.63,0.458,-0.407,-0.543,-0.15,-0.0064,-0.24,0.0641,-0.0687
CCCC=C(CCC)[C@@H](NC(=O)c1ccccc1)c1ccc(C(=O)OC)cc1,0.578,0.374,-0.0902,-1.98 (inactive),1,0.294,0.891,0.806,0.162,0.613,0.882,-1.32,0.898,-0.271,-0.52,0.732,0.318,1.71,-0.171,0.303
CC(C)C[C@@H]1NC(=O)[C@@H]2C[C@H](C(=O)NCCCC[N+](C)(C)C)[C@H](c3ccc(O)cc3)N2C1=O,1.39,-0.0913,-0.587,0.438 (inactive),1.3,0.896,0.81,1.56,1.79,-0.531,0.39,-0.996,1.05,-0.928,-0.768,0.0031,0.199,0.114,1.24,0.789
C=CCOC(=O)[C@H]1[C@@H]2C(=O)O[C@@H](c3ccccc3)[C@@H](c3ccccc3)N2[C@@H](c2ccc(OCCOC(=O)[C@@H]3C[C@@H]4C(=O)N[C@@H](Cc5ccccc5)C(=O)N4[C@@H]3c3ccc(O)cc3)cc2)[C@]12C(=O)Nc1ccccc12,1.34,-0.271,-0.25,0.878 (inactive),1.18,1.29,0.328,0.953,0.973,-0.0812,1.35,-1.85,0.747,1.48,0.0137,-0.124,-0.232,0.281,0.409,0.948
CC(C)CNC(=O)[C@@H]1c2ccccc2C(=O)N(Cc2ccccc2)[C@H]1c1ccc(CO)cc1,0.0346,0.282,0.96,-0.18 (inactive),-0.787,0.0758,-1.35,-1.38,-1.05,-0.217,0.93,0.372,-1.35,-0.148,-0.202,-0.253,-0.1,0.127,0.936,-0.865
CCCC=C(CCC)[C@@H](NC(=O)c1ccco1)c1ccc(C(=O)OC)cc1,0.851,0.241,1.01,-0.545 (inactive),1.08,1.3,0.0415,0.938,-0.18,0.46,1.43,-2.72,0.177,1.37,1.27,0.117,0.202,1.69,1.02,1.38
CCCC[C@H]1OB(O)C[C@H]2C1=C(C)C[C@H]1C(=O)C=CC(=O)[C@H]12,0.559,-0.257,-0.722,1.04 (inactive),0.845,0.827,0.475,0.799,0.664,0.852,1.04,-2.52,0.686,-0.321,-0.741,-0.132,0.0278,-0.109,0.0514,0.178
CCOC(=O)C1=CC[C@@H](c2ccccc2)N(S(=O)(=O)C[Si](C)(C)C)[C@H]1c1ccccc1,1.09,0.319,-0.0475,-1.02 (inactive),0.78,0.651,0.461,1.37,0.405,0.193,1.38,-0.61,0.618,1.36,0.391,0.105,-0.2,0.509,1.02,1.02
COCC(=C=CC[C@@H](O)c1ccc(OCCO)cc1)C[C@@H](O)COCc1ccccc1,0.804,-0.0148,0.548,-1.83 (inactive),1.52,0.611,0.158,0.939,-0.0983,1.42,1.39,-1.08,1,0.0268,0.473,0.0559,0.0611,0.629,0.319,0.0353

# Source: PubChem BioAssay
